A number with no mark means an inactive call. Calls of active or inactive are those of the source.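 How the source made its calls, unless noted: active means viability loss from added drug above about 55%, and viability with drug at most 40%, in both replicates (limit read from the data, passing the limit was not always enough); inconclusive means both conditions met in only one replicate; inactive means neither replicate meets both conditions.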

A short description of the first test: H69AR cell proliferation blockers – human, duplicate replicates, primary screen (AID 580;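 active means viability at or under a set limit in both replicates, limit being median viability minus 3 SD, cut at about 48% in these data, passing the limit was not always enough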;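 further: 100% = mean luminescence of untreated wells and 0% = no signal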). Conditions: H69AR lung tumor cells viability, ATP luminescence, 72 h; at 10 µM; stronger effect = lower value.
By viability is commonly meant a read-out of living cells in per cent, often relative to untreated cells. Regarding `CCSc1nc2ccccc2n1CCC(=O)O`, the viability is 109%.
Turning to `C=CCN(CC=C)C(=O)CN1C(=O)c2ccccc2C1=O`, the viability was 92.2%.
For `CCOC(=O)N1CCN(CC(=O)Nc2c(C(=O)OC)[nH]c3cccc(Cl)c23)CC1`, the viability was 86.6%.
Still for that read-out and setting: next, `CC(=O)Nc1ccc(NC(=O)C(C)Oc2ccccc2F)cc1` (stereo not drawn): 103%.
With `CCCCC(=O)Nc1c(O)c2ccccc2[nH]c1=O`, the viability is 98.3%.
With `O=C(Cc1ccc(Br)cc1)N1CCCCCC1`, the viability is 97.9%.
Take `CC1=C(C(=O)NCc2ccccn2)C2(CCC(C)CC2)OC1=O` (stereo not drawn): the viability is 89.4%.
Regarding `Cc1nc(C)c(C(=O)Nc2ccc(Oc3ccccc3)cc2)o1`, the viability is 103%.
On to `Cc1ccc2c(c1)sc1ncc(NC(=O)c3ccccc3)c(=O)n12`, for which the viability is 91.7%.
Still for that read-out and setting: next, `Cc1ccc2cc(CN(CC(C)C)C(=O)C3CCCO3)c(=O)[nH]c2c1` (stereo not drawn): 102%.
For `O=C(NCC1CCCO1)c1cccc(N2C(=O)C3C4C=CC(C4)C3C2=O)c1` (stereo not drawn), the viability was 100%.
On the same count and under the same terms, under `CCOC(=O)c1sc2nc3c(cc2c1N)COC(C)(C)C3` stands 98.4%; under `CCCCn1c(SCC(=O)NCc2ccccc2)nc2ccc(N3CCOCC3)cc2c1=O`, 74%.
For `Cc1ccccc1-c1nc(CS(=O)(=O)CC(=O)N(C)C2CCCCC2)c(C)o1`, the viability is 92.7%.
As for `COC1CCCCC1NS(=O)(=O)c1ccccc1` (stereo not drawn), the viability was 97.7%.
`O=C(CSc1nc2ccccc2nc1SCC(=O)N1CCOCC1)N1CCOCC1`: the viability is 95.7%.
In the case of `Cc1ccccc1-c1nc(CS(=O)(=O)CC(=O)NCc2ccccc2)c(C)o1`, the viability was 96.5%.
Consider `Cc1ccc(S(=O)(=O)N2CCN(C(=O)CN3CCOCC3)C2C(C)C)cc1` (stereo not drawn), for which the viability is 104%.
Still for that read-out and setting: under `CC(CN1CCCCC1)OC(=O)c1ccc2c(c1)OCO2` (stereo not drawn) stands 94.1%; under `CCOC(=O)N1CCN(C(=O)CN(C)S(=O)(=O)c2ccc(OC)c(OC)c2)CC1`, 91.5%; under `CC1(C)CC(=O)CC(C)(C)N1OC(=O)c1ccccn1`, 102%.
As for `Cc1cccc(NC(=O)CC2NC3CCCCC3NC2=O)c1` (stereo not drawn), the viability is 93.6%.
Still for that read-out and setting: under `O=C(CS(=O)(=O)c1cn(Cc2ccc(Cl)cc2)c2ccccc12)N1CCOCC1` stands 97%; under `Cc1cccc(-n2ncc3c(N)ncnc32)c1`, 98.3%.
Turning to `O=C(CN1CCN(c2nc(-c3ccccc3)cs2)CC1)Nc1ccc2c(c1)OCO2`, the viability was 101%.
Consider `CCC12CN3CC(CC)(CN(C1)C3c1ccc(OC(C)C)cc1)C2=O` (stereo not drawn), for which the viability is 105%.
Regarding `Cc1c(/C(O)=C2/C(=O)C(=O)N(CCN3CCOCC3)C2c2cccs2)cnn1-c1ccccc1` (stereo not drawn), the viability is 96.2%.
Same read-out and setting: next, `c1cc2c(cc1C1=Nn3c(nnc3C3CCCCC3)SC1)OCO2`: 9.93% (active); `COc1ccc(CNC(=O)C(c2ccco2)N(Cc2cccs2)C(=O)Cc2cccs2)cc1` (stereo not drawn): 72.5%.
On the same count and under the same terms, next, `Cc1cccc(NC(=O)c2cc3ccccc3o2)c1`: 86.3%.
The same measure, in the same setting: under `COc1ccc(S(=O)(=O)NCCOc2ccccc2)cc1OC` stands 91.5%.
Turning to `Cc1nc(SC2C=CS(=O)(=O)C2)n[nH]1` (stereo not drawn), the viability was 86.3%.
Still for that read-out and setting: next, `O=C1c2ccccc2C(Nc2ccc3nc(-c4cccnc4)[nH]c3c2)N1Cc1ccco1` (stereo not drawn): 91.2%; `Cc1ccc(NC(=O)CSc2nnc(CCCCCNC(=O)OC(C)(C)C)o2)c(C)c1`: 93.2%; `O=S(=O)(NCC1CCCO1)c1ccc(S(=O)(=O)N2CCc3ccccc3C2)cc1` (stereo not drawn): 94.8%.
As for `COC(=O)c1ccc(C(=O)OC)c(NC(=O)Nc2ccc3c(c2)OCO3)c1`, the viability was 92.7%.
As for `CCN(CC(=O)NCc1cccs1)C(=O)c1cc(S(=O)(=O)N2CCOCC2)ccc1C`, the viability is 87.7%.
As for `COc1ccc(-c2c3c(=O)n(C)c(=O)n(C)c3cn2-c2cccc(OC)c2)cc1`, the viability was 89.7%.
For the compound `CCOC(=O)CCC(=O)Nc1ccc(S(=O)(=O)N2CCCC2)cc1`, the viability is 102%.

A further test can be described thus: MRP1 drug-resistance reversers in H69AR cells – cell-based, doxorubicin co-treatment, pilot screen (AID 601). The settings on record: H69AR cells + 2 uM doxorubicin, CellTiter-Glo, 72 h; at 10 µM; stronger effect = higher value. (ATP-based viability assays read luminescence as a measure of living cells.)
Consider `CCSc1nc2ccccc2n1CCC(=O)O`, for which the differential viability (reversal) was 15.9%.
On the same count and under the same terms, next, `C=CCN(CC=C)C(=O)CN1C(=O)c2ccccc2C1=O`: 0.065%; `CCOC(=O)N1CCN(CC(=O)Nc2c(C(=O)OC)[nH]c3cccc(Cl)c23)CC1`: -1.14%; `CC(=O)Nc1ccc(NC(=O)C(C)Oc2ccccc2F)cc1` (stereo not drawn): 18.8%.
Same read-out and setting: under `CCCCC(=O)Nc1c(O)c2ccccc2[nH]c1=O` stands -2.29%; under `O=C(Cc1ccc(Br)cc1)N1CCCCCC1`, 8.29%.
As to `CC1=C(C(=O)NCc2ccccn2)C2(CCC(C)CC2)OC1=O` (stereo not drawn), the differential viability (reversal) was -0.25%.
Regarding `Cc1nc(C)c(C(=O)Nc2ccc(Oc3ccccc3)cc2)o1`, the differential viability (reversal) is 23.8%.
Consider `Cc1ccc2c(c1)sc1ncc(NC(=O)c3ccccc3)c(=O)n12`, for which the differential viability (reversal) is 3.43%.
On to `Cc1ccc2cc(CN(CC(C)C)C(=O)C3CCCO3)c(=O)[nH]c2c1` (stereo not drawn), for which the differential viability (reversal) is 5.11%.
`O=C(NCC1CCCO1)c1cccc(N2C(=O)C3C4C=CC(C4)C3C2=O)c1` (stereo not drawn): the differential viability (reversal) was 10.3%.
As to `CCOC(=O)c1sc2nc3c(cc2c1N)COC(C)(C)C3`, the differential viability (reversal) was 3.91%.
On to `CCCCn1c(SCC(=O)NCc2ccccc2)nc2ccc(N3CCOCC3)cc2c1=O`, for which the differential viability (reversal) was -5.76%.
On to `Cc1ccccc1-c1nc(CS(=O)(=O)CC(=O)N(C)C2CCCCC2)c(C)o1`, for which the differential viability (reversal) is 0.46%.
In the case of `COC1CCCCC1NS(=O)(=O)c1ccccc1` (stereo not drawn), the differential viability (reversal) was 1.47%.
With `O=C(CSc1nc2ccccc2nc1SCC(=O)N1CCOCC1)N1CCOCC1`, the differential viability (reversal) was 1.15%.
Regarding `Cc1ccccc1-c1nc(CS(=O)(=O)CC(=O)NCc2ccccc2)c(C)o1`, the differential viability (reversal) is 6.09%.
Still for that read-out and setting: next, `Cc1ccc(S(=O)(=O)N2CCN(C(=O)CN3CCOCC3)C2C(C)C)cc1` (stereo not drawn): 9.15%.
With `CC(CN1CCCCC1)OC(=O)c1ccc2c(c1)OCO2` (stereo not drawn), the differential viability (reversal) was 7.31%.
As for `CCOC(=O)N1CCN(C(=O)CN(C)S(=O)(=O)c2ccc(OC)c(OC)c2)CC1`, the differential viability (reversal) was 3.21%.
For `CC1(C)CC(=O)CC(C)(C)N1OC(=O)c1ccccn1`, the differential viability (reversal) is 8.9%.
On to `Cc1cccc(NC(=O)CC2NC3CCCCC3NC2=O)c1` (stereo not drawn), for which the differential viability (reversal) was 2.89%.
On the same count and under the same terms, under `O=C(CS(=O)(=O)c1cn(Cc2ccc(Cl)cc2)c2ccccc12)N1CCOCC1` stands 8.43%.
In the case of `Cc1cccc(-n2ncc3c(N)ncnc32)c1`, the differential viability (reversal) is 17.7%.
With `O=C(CN1CCN(c2nc(-c3ccccc3)cs2)CC1)Nc1ccc2c(c1)OCO2`, the differential viability (reversal) is 5.71%.
Turning to `CCC12CN3CC(CC)(CN(C1)C3c1ccc(OC(C)C)cc1)C2=O` (stereo not drawn), the differential viability (reversal) is 10.7%.
The same measure, in the same setting: under `Cc1c(/C(O)=C2/C(=O)C(=O)N(CCN3CCOCC3)C2c2cccs2)cnn1-c1ccccc1` (stereo not drawn) stands 1.22%; under `c1cc2c(cc1C1=Nn3c(nnc3C3CCCCC3)SC1)OCO2`, -67.4%; under `COc1ccc(CNC(=O)C(c2ccco2)N(Cc2cccs2)C(=O)Cc2cccs2)cc1` (stereo not drawn), 8.17%.
As for `Cc1cccc(NC(=O)c2cc3ccccc3o2)c1`, the differential viability (reversal) was 8.2%.
Regarding `COc1ccc(S(=O)(=O)NCCOc2ccccc2)cc1OC`, the differential viability (reversal) is -2.55%.
As for `Cc1nc(SC2C=CS(=O)(=O)C2)n[nH]1` (stereo not drawn), the differential viability (reversal) was -13.9%.
Consider `O=C1c2ccccc2C(Nc2ccc3nc(-c4cccnc4)[nH]c3c2)N1Cc1ccco1` (stereo not drawn), for which the differential viability (reversal) was 10.1%.
The same measure, in the same setting: next, `Cc1ccc(NC(=O)CSc2nnc(CCCCCNC(=O)OC(C)(C)C)o2)c(C)c1`: 1.79%.
Regarding `O=S(=O)(NCC1CCCO1)c1ccc(S(=O)(=O)N2CCc3ccccc3C2)cc1` (stereo not drawn), the differential viability (reversal) is 5.08%.
With `COC(=O)c1ccc(C(=O)OC)c(NC(=O)Nc2ccc3c(c2)OCO3)c1`, the differential viability (reversal) is -2.65%.
For the compound `CCN(CC(=O)NCc1cccs1)C(=O)c1cc(S(=O)(=O)N2CCOCC2)ccc1C`, the differential viability (reversal) is -0.58%.
For `COc1ccc(-c2c3c(=O)n(C)c(=O)n(C)c3cn2-c2cccc(OC)c2)cc1`, the differential viability (reversal) was -3.48%.
`CCOC(=O)CCC(=O)Nc1ccc(S(=O)(=O)N2CCCC2)cc1`: the differential viability (reversal) is 5.38%.

(Values after PubChem BioAssay.)
